Assay [1] can be described thus: High-throughput drug toxicity screening in the BPDCN cell line Gen2.2 (AID 1224824; call rule not given here;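 also: cells exposed to compounds for 48 h before reading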). The settings on record: Gen2.2 BPDCN cells; at 45.8 µM (top of the series) unless noted. A digest of the protocol:
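CellTiter-Glo luminescence after 48 h compound exposure of Gen2.2 cells; percent activity set with DMSO as 100% and bortezomib (9.2 uM final) as 0%. Cells seeded at 500 per well, RPMI + 10% FBS, 37 °C.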

Assay [2] is described as follows: High-throughput drug toxicity screening in the BPDCN cell line Cal-1 (AID 1224825; call rule not given here). The settings on record: Cal-1 BPDCN cell viability, qHTS; at 45.8 µM (top of the series) unless noted. A digest of the protocol:
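Exponentially growing Cal-1 cells, 500 per well in phenol red-free RPMI with 10% FBS, were exposed to compounds for 48 h at 37 °C, 5% CO2. Viability was read by CellTiter-Glo luminescence and normalised to DMSO (100%) and 9.2 uM bortezomib (0%).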

A short description of assay [3]: qHTS assay for measurement of the activity of small molecule inhibitors on Zika virus induced Caspase-3 activity in human iPSC derived neural progenitor cells (hNPCs) (AID 1224857). Also: nearly all actives have a fitted effect of over 65% in size. Also: potency is read from the fitted curve at half-maximal effect. A digest of the protocol: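 Human iPSC-derived neural progenitor cells pretreated 1 hr with compounds, then infected with Zika virus (2 FFU/cell) for 6 hours at 37 C. Caspase-3/7 measured by Caspase-Glo luminescence; % inhibition calculated from induction scaled to uninfected (0%) and infected (100%) wells.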
Background: qHTS replaces the single test concentration by a dilution series.

A short description of assay [4]: qHTS assay for measurement of the activity of small molecule inhibitors on Zika virus induced Caspase-3 activity in human astrocytoma cells (AID 1224859). Also: potency is read from the fitted curve at half-maximal effect. A digest of the protocol:
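SNB-19 astrocytoma cells, 250/well, pretreated 1 h with compounds, then Zika virus at 2 FFU/cell for 6 h at 37 C; Caspase-Glo 3/7 luminescence after 30 min; percent inhibition normalised to uninfected and infected controls.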

The nature of assay [5]: qHTS Screen of the MIPE 4.0 Collection Against Ewings Sarcoma (RDES) (AID 1259252). Also: nearly all actives have a fitted effect of over 35% in size. Also: potency is read from the fitted curve at half-maximal effect. A digest of the protocol:
(§1)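 Here, cells in 5% FBS RPMI were exposed for two days (48 h) to compound dilutions added four hours after plating. ATP-based CellTiter-Glo luminescence measured viability, normalized to vehicle and no-cell blanks.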

Assay [6] in a line: qHTS Screen of the MIPE 4.0 Collection Against Ewings Sarcoma (TC71) (AID 1259253). Also: nearly all actives have a fitted effect of over 40% in size. Also: potency is read from the fitted curve at half-maximal effect. A digest of the protocol: as §1
A short description of assay [7]: qHTS Screen of the MIPE 4.0 Collection Against Ewings Sarcoma (EW8) (AID 1259255). Also: nearly all actives have a fitted effect of over 35% in size. Also: potency is read from the fitted curve at half-maximal effect.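 As to viability: 100% = DMSO-treated cells and 0% = medium-only wells without cells.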 A digest of the protocol: as §1
Assay [8] in a line: qHTS Screen of the MIPE 4.0 Collection Against Ewings Sarcoma (TC32) (AID 1259256). Also: nearly all actives have a fitted effect of over 45% in size. Also: potency is read from the fitted curve at half-maximal effect. A digest of the protocol: as §1
The nature of assay [9]: P-glycoprotein substrates identified in KB-8-5-11 adenocarcinoma cell line, qHTS therapeutic library screen (AID 1346987). Also: nearly all actives have a fitted effect of over 65% in size. Also: potency is read from the fitted curve at half-maximal effect. A digest of the protocol: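 Steps: plate 500 KB-8-5-11 cells/well in DMEM + 10% FCS (colchicine removed); pin compounds in dose-response; incubate 72 h, 37 degree C, 5% CO2; add CellTiter-Glo, 5 min; read luminescence.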
Assay [10] is described as follows: P-glycoprotein substrates identified in KB-3-1 adenocarcinoma cell line, qHTS therapeutic library screen (AID 1346986). Also: nearly all actives have a fitted effect of over 60% in size. A digest of the protocol: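 Resistance attributable to P-gp was assessed by comparing AC50 in KB-8-5-11 with parental KB-3-1 and by tariquidar reversal. Cells were exposed 72 h and viability read by CellTiter-Glo.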

Values joined by “and” are separate entries in the source; they are usually repeats but may differ in a detail not shown here. Identical values can stand only once. Results filed as inconclusive are left out. Active and inactive are the calls of the source. Unless noted, calls follow the shape of the dose curve; as a rule, active = well fitted curve in the direction sought with a large enough effect; inconclusive = small, poorly fitted or top-dose-only effect, or another doubt; inactive = no such curve, though single readings can be large; an effect the other way counts as inactive or inconclusive. Positions of bridges follow the written chain, without caps; N, C: chain ends. Non-standard residues stand in square brackets, D forms with d. Residues, ends and D or L forms follow the SMILES beside them. ξ: configuration not given here. *: point of attachment. Octanoyl(6-Me) = CCC(C)CCCCC(=O)*; ξThr(3R) = C[C@@H](O)C(N)C(=O)O; dDab = NCC[C@@H](N)C(=O)O; Dab = NCC[C@H](N)C(=O)O

As to `COc1ccc(C(C)=O)c(O)c1`, the cell viability, % of control (lower = more cytotoxic) in assay [1] stood at 146%. In addition, the viability (% of control) in [2] came to 35.9%. The Potency result in assay [3], in [4], in assay [5], in assay [6], in assay [7] and in [8] was “inactive” throughout. In addition, in assay [9], the Potency result was “inactive”.

For the compound `O=C1CSC(=O)N1C(CCc1ccncc1)COc1ccc(-c2cccc([N+](=O)[O-])c2)cc1` (centres undefined), the cell viability, % of control (lower = more cytotoxic) in [1] stood at 188%. The viability (% of control) in assay [2] was determined as 33%. Moreover, the Potency result in assay [3], in assay [4] and in assay [9] was “inactive” in each case. For the same compound, the Potency in assay [5] is 2960 nM (active); in assay [6], 4690 nM (active); in assay [7], 13200 nM (active); in [8], 6620 nM (active).

As to `C=CC(=O)Nc1ccc2ncnc(Nc3ccc(OCc4cccc(F)c4)c(Cl)c3)c2c1`, the cell viability, % of control (lower = more cytotoxic) in [1] worked out at 13%. For the same compound, the viability (% of control) in assay [2] worked out at 2.97%. Also, the Potency entry in assay [3] and in assay [4] was “inactive” throughout. Further, the Potency was 148 nM (active) in assay [5]; 1180 nM (active) in assay [6]; 2090 nM (active) in [7]; 833 nM (active) in assay [8]; 23.5 µM (active) and 16.4 µM (active) in assay [9].

Consider `COc1cc(N2CCC(C(N)=O)CC2)ccc1Nc1nc(N)c(Cl)c(Nc2ccccc2S(=O)(=O)C(C)C)n1`, for which the cell viability, % of control (lower = more cytotoxic) in assay [1] worked out at 147%. In addition, in [2], the viability (% of control) was 10.6%. Further, the Potency entry in assay [3], in assay [4] and in assay [9] was “inactive” throughout. Besides, the Potency was 1050 nM (active) in assay [5], 16600 nM (active) in assay [6] and 20900 nM (active) in [7].

As for `O=C(Nc1cc2cc[nH]c2cn1)c1ccccc1`, the cell viability, % of control (lower = more cytotoxic) in [1] is 13.5%. Further, the viability (% of control) in assay [2] worked out at 8.25%. For the same compound, the Potency is 4690 nM (active) in assay [3]; 5260 nM (active) in [4]; 13200 nM (active) in [5]; 14800 nM (active) in [7]; 13200 nM (active) in assay [8].

As to `COC[C@H](NC(=O)c1cnc(C)s1)C(=O)N[C@@H](COC)C(=O)N[C@@H](Cc1ccccc1)C(=O)[C@@]1(C)CO1`, the cell viability, % of control (lower = more cytotoxic) in assay [1] stood at 0.973%. The viability (% of control) in assay [2] is 3.48%. Besides, the Potency result in assay [3] and in assay [4] was “inactive” each time. The Potency in assay [5] was 132 nM (active); in assay [6], 296 nM (active); in assay [7], 105 nM (active); in assay [9], 3.72 µM (active).

On to `Cn1cc(CNCC2CCN(c3ncc(C(=O)NO)cn3)CC2)c2ccccc21`, for which the cell viability, % of control (lower = more cytotoxic) in assay [1] is 12.7%. For the same compound, the viability (% of control) in assay [2] was determined as 4.24%. For the same compound, the Potency entry in assay [3] and in assay [4] was “inactive” each time. The Potency in [5] is 33.2 nM (active); in [6], 33.2 nM (active); in assay [7] it was 33.2 nM (active); in assay [8] it was 20.9 nM (active); in assay [9] it was 1.05 µM (active).

Turning to `C[C@H]1[C@@H](OC(=O)CCC(=O)O)O[C@@H]2O[C@@]3(C)CC[C@@H]4[C@H](C)CC[C@@H]1[C@@]24OO3`, in [1], the cell viability, % of control (lower = more cytotoxic) is 9.55%. Moreover, the viability (% of control) in assay [2] was determined as 5.3%. Also, the Potency result in assay [3] and in [4] was “inactive” each time. Moreover, the Potency in assay [5] is 1870 nM (active); in assay [6], 1320 nM (active); in assay [7] it was 1660 nM (active); in [9] it was 16.6 µM (active).

Consider `C[C@H](NC(=O)C(C#N)=Cc1cccc(Br)n1)c1ccccc1`, for which the cell viability, % of control (lower = more cytotoxic) in assay [1] came out at 5.54%. For the same compound, in [2], the viability (% of control) was 4.37%. In addition, the Potency result in [3] and in [4] was “inactive” throughout. The Potency in assay [5] was 16600 nM (active); in [7] it was 16600 nM (active); in [8], 18700 nM (active); in assay [9], 20.9 µM (active).

`O=c1[nH]c(=O)n([C@H]2C[C@@H](O)[C@@H](CO)O2)cc1F`: in assay [1], the cell viability, % of control (lower = more cytotoxic) amounted to 74.8%. Moreover, the viability (% of control) in assay [2] is 19.4%. In addition, the Potency entry in assay [3] and in assay [4] was “inactive” each time. Further, the Potency was 59 nM (active) in assay [5], 93.5 nM (active) in assay [6], 59 nM (active) in assay [7] and 1.66 µM (active) in [9].

As to `C=Cc1c(C)c2cc3nc(cc4[nH]c(cc5nc(cc1[nH]2)C(C)=C5CCC(=O)O)c(CCC(=O)OC)c4C)[C@@]1(C)C3=CC=C(C(=O)OC)[C@H]1C(=O)OC`, in assay [1], the cell viability, % of control (lower = more cytotoxic) worked out at 5.48%. Also, in assay [2], the viability (% of control) came to 3.29%. In addition, the Potency entry in assay [3], in assay [4], in assay [10] and in assay [9] was “inactive” throughout. The Potency was 41.8 nM (active) in assay [5], 118 nM (active) in [7] and 74.3 nM (active) in assay [8].

On to `CCC(C)CCCCC(=O)N[C@@H](CCN)C(=O)NC(C(=O)N[C@H](CCN)C(=O)N[C@@H]1CCNC(=O)C([C@@H](C)O)NC(=O)[C@@H](CCN)NC(=O)[C@@H](CCN)NC(=O)[C@@H](CC(C)C)NC(=O)[C@H](Cc2ccccc2)NC(=O)[C@H](CCN)NC1=O)[C@@H](C)O` (stereo partly drawn) ({Octanoyl(6-Me)}-[Dab][ξThr(3R)][dDab][dDab][Dab]F[dL][dDab][dDab][ξThr(3R)]; lactam 4-C), for which, in [1], the cell viability, % of control (lower = more cytotoxic) is 172%. Further, the viability (% of control) in [2] amounted to 116%. Moreover, the Potency entry in [3], in [4], in assay [5], in assay [7], in [8] and in assay [9] was “inactive” throughout.

As to `Cc1cnn(C)c1C(=O)Nc1cc(Nc2ccc3c(C=Cc4ccccn4)n[nH]c3c2)ccc1F`, in assay [1], the cell viability, % of control (lower = more cytotoxic) came out at 97.2%. Also, the viability (% of control) in [2] is 10.9%. Also, the Potency entry in [3] and in assay [4] was “inactive” in each case. Further, the Potency in assay [5] was 26400 nM (active); in assay [6], 16600 nM (active); in [7], 18700 nM (active); in [9], 5.26 µM (active).

As to `O=C(c1ccc(F)cc1)N1CCC[C@H](c2nc(-c3ccc(F)cc3)no2)C1`, in assay [1], the cell viability, % of control (lower = more cytotoxic) turned out to be 93.8%. Also, the viability (% of control) in [2] turned out to be 111%. For the same compound, the Potency entry in assay [3], in assay [4], in assay [5], in assay [6] and in [7] was “inactive” each time. In assay [9], the Potency was 0.118 µM (active).

As for `CCCCCCCCCCCC(CC1OC(=O)C1CCCCCC)OC(=O)C(CC(C)C)NC=O` (centres undefined), the cell viability, % of control (lower = more cytotoxic) in [1] stood at 82.8%. Besides, the viability (% of control) in [2] was 89.4%. Further, the Potency result in [3], in [4], in [5], in assay [6], in [7] and in assay [9] was “inactive” in each case.

`Cc1onc(-c2ccccc2)c1C(=O)N[C@@H]1C(=O)N2[C@@H](C(=O)O)C(C)(C)S[C@@H]12`: the cell viability, % of control (lower = more cytotoxic) in [1] turned out to be 73.2%. Further, in [2], the viability (% of control) amounted to 120%. In addition, the Potency entry in assay [3], in assay [4], in [5], in assay [7], in assay [8] and in assay [9] was “inactive” in each case.

As for `CCCc1nc(C(C)(C)O)c(C(=O)O)n1Cc1ccc(-c2ccccc2-c2nn[nH]n2)cc1`, the cell viability, % of control (lower = more cytotoxic) in [1] came out at 110%. In addition, the viability (% of control) in assay [2] is 103%. For the same compound, the Potency entry in assay [3], in assay [4], in assay [5], in assay [6], in assay [7] and in assay [9] was “inactive” each time.

Consider `CCc1cc(C(C)=NOCc2ccc(C3CCCCC3)c(C(F)(F)F)c2)ccc1CN1CC(C(=O)O)C1`, for which the cell viability, % of control (lower = more cytotoxic) in assay [1] is 68%. Besides, the viability (% of control) in assay [2] was 19.7%. Besides, the Potency entry in assay [3], in assay [4], in assay [5], in assay [6], in assay [7] and in assay [10] was “inactive” in each case. In assay [9], the Potency entry is “inactive”.

Values taken from PubChem BioAssay (NCATS).
